The results in this text go back to patent US10344301, “Mutants of the bacteriophage lambda integrase” (AGENCY FOR SCIENCE, TECHNOLOGY AND RESEARCH).

The chains are these.
T1: I43F C2 integrase (Bacteriophage lambda, UniProt P03700 SEQ:1-356, I43F)
T1 sequence: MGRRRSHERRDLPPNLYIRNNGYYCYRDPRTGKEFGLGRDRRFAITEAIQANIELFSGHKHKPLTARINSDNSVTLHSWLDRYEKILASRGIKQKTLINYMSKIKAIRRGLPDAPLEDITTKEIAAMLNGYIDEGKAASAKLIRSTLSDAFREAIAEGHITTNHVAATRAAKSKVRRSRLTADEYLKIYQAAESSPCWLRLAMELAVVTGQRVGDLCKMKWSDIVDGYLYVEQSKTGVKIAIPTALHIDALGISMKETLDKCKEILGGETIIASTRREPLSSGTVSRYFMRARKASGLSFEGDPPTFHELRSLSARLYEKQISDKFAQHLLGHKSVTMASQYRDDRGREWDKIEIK

B1: attH ; attPH (dsDNA ; dsDNA)
DNA 1: CTGCTTTCTTATACCAAGTGG
DNA 2: CCACTTGGTATAAGAAAGCAG
DNA 3: CAGCTTTCTTATACCAAGTTG
DNA 4: CAACTTGGTATAAGAAAGCTG
B2: attB ; attP (dsDNA ; dsDNA)
DNA 1: CTGCTTTTTTATACTAACTTG
DNA 2: CAAGTTAGTATAAAAAAGCAG
DNA 3: CAGCTTTTTTATACTAAGTTG
DNA 4: CAACTTAGTATAAAAAAGCTG
B3: attH4X ; attP4X (dsDNA ; dsDNA)
DNA 1: ACGCTTTATTTCATTAAGTTG
DNA 2: CAACTTAATGAAATAAAGCGT
DNA 3: CAGCTTTATTTCATTAAGTTG
DNA 4: CAACTTAATGAAATAAAGCTG

In this test the target is T1, I43F C2 integrase. The test is described as follows: IVT; E319G removed from C3. To be noted: tags: PURExpress IVT.
As for B1, the binding signal was ~3 fold reduced vs C3.

For B2, the binding signal was ~3 fold reduced vs C3.

As for B3, the binding signal is ~3 fold reduced vs C3.
